Compound activity: PubChem, National Center for Advancing Translational Sciences (NCATS)
Shiga inhibitor: A qHTS for Small Molecule Inhibitors of Shiga Toxin; Vero cells, Shiga toxin protein synthesis inhibition reporter; inhibition, % at 38.7 µM; 290,000 compounds, 9.2% hits; AID 2315, 2010; in the data active = inhibition mostly above about 28%, no sharp cut-off; inactive = mostly below about 43%; also: 0% is about no effect
HCMV antiviral: qHTS Assay for inhibitors of the human cytomegalovirus (HCMV); HFF cells, HCMV-luciferase reporter, 72 h; hits give low values; activity change, negative = inhibition, % at 57.5 µM; 410,000 compounds, 4.5% hits; AID 1259415, 2018; in the data active = activity change below about -60%; inconclusive = no clear call, values can overlap the other calls; inactive = above about -39%; also: % is scaled to controls: 0 for no effect and ±100 for the full control effect
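After 16 h attachment at 37C, HFF cells received test compound and HCMV-luciferase (1 PFU/cell); reporter luminescence read 72 h later, data normalized against buffer-only and known inhibitor Salinomycin.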
CHX counter: Cycloheximide Counterscreen for Small Molecule Inhibitors of Shiga Toxin; cell reporter, cycloheximide protein synthesis inhibition counterscreen; 300,000 compounds, 12% hits; max response, %; AID 2314, 2010; in the data active = max response mostly above about 13%, no sharp cut-off; inactive = mostly below about 14%; also: read at 38.3 µM for the half of the compounds with a filed dose; 0% is about no effect
Pf growth 48h: Primary qHTS for delayed death inhibitors of the malarial parasite plastid, 48 hour incubation. P. falciparum luciferase growth in erythrocytes, 48 h. Potency, µM (top dose mostly 28.7 µM), inactives show at the highest dose activity change, negative = inhibition, usual class: inhibitors. 310,000 compounds, 5.9% hits; also: potency is read from the fitted curve at half-maximal effect; % is scaled to controls: 0 for no effect and ±100 for the full control effect
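Read-out is firefly luciferase luminescence from an integrated reporter in P. falciparum, so falling signal marks reduced parasite growth. Infected erythrocytes were at 2% hematocrit and 0.1% parasitemia (final) in Albumax-supplemented RPMI 1640.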
HCV inhibitor: qHTS Assay for Inhibitors of Hepatitis C Virus (HCV). AID 651820, 2012. Potency, µM (titrated, usually from 41.8 µM), for the others: top-dose activity change, negative = inhibition, most hits filed as inhibitors. 340,000 compounds, 3.4% hits. Huh7.5.1 HCVcc-Cre infection, luciferase reporter, 44 h; also: potency is read from the fitted curve at half-maximal effect; % is scaled to controls: 0 for no effect and ±100 for the full control effect
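Infectious HCV cell culture screen: compound-treated cells (1,000/well, pre-plated 4 h) are infected with HCVcc-Cre at roughly 0.5 moi and grown 44 h. Infection is quantified by luciferase signal after 15 min substrate incubation at room temperature.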
Pf growth 96h: Primary qHTS for delayed death inhibitors of the malarial parasite plastid, 96 hour incubation. P. falciparum luciferase reporter growth, 96 h. Potency, µM (highest dose often 28.7 µM), inactives show at the highest dose activity change, negative = inhibition, most hits filed as inhibitors. 320,000 compounds, 6.9% hits; also: potency is read from the fitted curve at half-maximal effect; % is scaled to controls: 0 for no effect and ±100 for the full control effect
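P. falciparum expressing integrated firefly luciferase, in erythrocytes at 2% hematocrit, 0.05% parasitemia, incubated with compounds 96 h at 37 C, 5% CO2. Growth inhibition read as loss of luminescence; two-generation exposure targets delayed-death apicoplast inhibitors.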
Numbers without * were called inactive; u = inconclusive; x = no result given; + = active, no number; [ ] = dose if it differs, or a comment. This is a sample that favours compounds with a hit; in the whole collection about 21% have one here. Unless noted, calls follow the shape of the dose curve; as a rule, active = well fitted inhibition curve with a large enough effect; inconclusive = small, poorly fitted or top-dose-only effect, or another doubt; inactive = no such curve, though single readings can be large or run the other way.

SMILES	Shiga inhibitor	HCMV antiviral	CHX counter	Pf growth 48h	HCV inhibitor	Pf growth 96h
Cn1c(=O)c(C(=O)Nc2ccccn2)c(O)c2ccccc21	44.1*	u	33.3*	150.8%	14.5%	10.4µM*
O=C(COC(=O)C1CC(=O)N(Cc2ccco2)C1)c1ccc(OC(=O)c2ccco2)cc1 (stereo unspecified)	26.5	25.5	10.4*	-5.0%	10.2%	x
COc1cccc(C2=CC(c3cccc(OC)c3OC(F)F)n3nnnc3N2)c1 (stereo unspecified)	8.1	24.8	16.7*	u	u	232.9%
Cc1ccn2cc(C34CC5CC(CC(C5)C3)C4)nc2c1	95.0*	u	35.5*	20.3%	-17.8%	u
CC1CCC2(CC1)SCC(=O)N2c1ccc(F)cc1 (stereo unspecified)	8.8	-19.9	6.2	28.8%	12.2%	10.6%
COC(=O)CN1C(=O)COc2ccc(S(=O)(=O)N3CCOCC3)cc21	-3.2	-9.2	14.4	-14.0%	13.3%	9.28µM*
CCc1ccc(NC(=O)N(Cc2ccc(C)cc2)Cc2cccn2-c2nnc(N3CCCC3=O)s2)cc1	x	-7.0	x	x	x	x
COc1ccc(S(=O)(=O)NC(=O)C2(C)CCN2C(=O)c2ccc(C(F)(F)F)nc2C)cc1 (stereo unspecified)	x	9.9	x	x	x	x
Cc1ccc(OCc2nnc(SCC(=O)c3cccs3)n2-c2ccccc2)cc1C	72.5*	19.5	30.7*	-7.2%	u	u
N#Cc1c(-c2cccs2)cc(-c2ccccn2)nc1N	49.3	10.2	1.4	-6.1%	u	9.28µM*
CCOCCc1nn2c(=O)cc(COC(=O)C(CC)c3ccccc3)nc2s1 (stereo unspecified)	x	-13.1	x	x	x	x
O=S(=O)(c1ccc2ccccc2c1)N1CCOCC1	-4.1	4.1	7.6	28.0%	9.7%	-14.3%
Cc1ccccc1N=C1SC(CC(=O)Nc2ccc3ccccc3c2)C(=O)N1Cc1ccccn1 (stereo unspecified)	48.0	-7.9	29.2*	1.17µM*	10µM*	3.7µM*
CCOc1ccc(S(=O)(=O)Nc2cccc(OC)c2)c2cccnc12	x	-2.0	x	x	x	x
N#Cc1c(NC(=O)c2ccncc2)sc2c1CCC2	47.4*	39.3	16.8*	53.7%	-12.2%	72.8%
CCN[C@@H](C)Cc1cccc(C(F)(F)F)c1	x	15.8	x	x	-14.0%	x
Cc1ccc2cc(/C=C/C(=O)c3ccco3)c(Cl)nc2c1	116.7*	149.9	83.3*	u	u	0.0%
COc1cc(OC)cc(C(=O)NC(C(=O)NCCc2ccccn2)C(C)C)c1 (stereo unspecified)	x	51.9	x	x	17.6%	x
O=C(Nc1ccc2c(c1)OCCO2)N1CCN(c2ccccc2)CC1	47.4*	-4.1	19.8*	38.4%	-5.6%	44.9%
COc1ccc(/C=C/C(=O)O)cc1S(=O)(=O)N1CCC(C)CC1	4.2	2.6	0.6	10.3%	9.0%	19.2%
COc1cc2c(cc1NC(=O)COc1ccc(Cl)cc1)oc1ccccc12	x	-3.1	x	x	x	x
CN(C)C(=O)c1cc(C(=O)c2ccccc2)c[nH]1	24.5	12.8	18.4*	4.5%[0.00184 µM]	5.1%	41.4%
O=S(=O)(c1ccc(NC(=S)N2CCN(c3ccc(O)cc3)CC2)cc1)N1CCOCC1	28.0	-63.4*	-5.4	u	u	-8.9%
COc1ccc(/C=N/NC(=O)c2nc(-c3ccccc3)cc(-c3ccccc3)n2)cc1O	10.9	27.4	28.7*	u	u	u
Nn1cc(-c2ccccc2)nc1SCC(=O)N1CCN(S(=O)(=O)c2ccc(Cl)cc2)CC1	16.3	39.0	-2.0	u	6.9%	u
SMILES	Shiga inhibitor	HCMV antiviral	CHX counter	Pf growth 48h	HCV inhibitor	Pf growth 96h
Cc1cc2c(=O)oc(-c3ccccc3Br)nc2s1	3.2	-37.1	-0.7	35.0%	5.5%	56.3%
OC(COCC(F)(F)C(F)(F)C(F)(F)C(F)F)Cn1c2ccccc2c2ccccc21 (stereo unspecified)	9.0	29.9	-2.0	11.7µM*	u	-19.1%
COc1ccc2c(c1OC)C(=O)N(c1cccc(C)c1)C2=O	56.0	-22.5	43.4*	12.1%	6.0%	0.0%
Cc1ccc(-n2cnc3cc(C(=O)NCCC4=CCCCC4)ccc32)c(C)c1	x	-7.9	x	x	x	x
COC(=O)c1cc(=O)nc2sc(-c3ccccc3)nn12	-10.4	24.2	-2.9	50.8%	13.3%	0.0%
CCc1nc2ccc(C(=O)N3CCN(c4ccccc4)CC3)cc2nc1CC	1.0	-14.9	-3.4	-5.2%	3.8%	2.62µM*
Clc1cccc(CSc2nnc(C3CCNCC3)o2)c1	x	-12.8	x	x	x	x
COc1ccc(-c2nc(SCC(=O)Nc3cccc(C(C)=O)c3)n[nH]2)cc1	x	26.3	x	x	x	x
O=C(CN1C(=O)c2ccc([N+](=O)[O-])cc2C1=O)NCCC1=CCCCC1	x	-14.6	x	3.7%	6.3%	-1.8%
N#Cc1c2ccc([N+](=O)[O-])cc2[n+]([O-])n1-c1ccccc1	x	+	x	11.7µM*	1.58µM*	10.4µM*
Cc1ccc(OCc2cc(C(=O)N(CCO)Cc3cccs3)no2)cc1C	160.4*	99.3	50.8*	31.6%	-8.3%	-18.7%
Cc1ccc(-c2nnc(Nc3ccc(O)cc3)c3ccccc23)cc1S(=O)(=O)NCc1nc2ccccc2[nH]1	x	-15.8	x	x	x	x
CCOc1ccc(Nc2nc(N3CCOCC3)nc(N3CCOCC3)n2)cc1	-3.2	45.3	-1.7	-26.7%	u	3.7%
CCCOc1ccc(C(=O)NCc2ccco2)cc1	74.2*	70.8	35.3*	u	2.1%	u
O=C(COC(=O)c1cc([N+](=O)[O-])ccc1Cl)NC1CCCC1	-5.3	-9.6	-3.4	15.0%	-4.5%	12.6%
CC(=O)N1CCCc2cc(S(=O)(=O)N3CCC(C(=O)Nc4c(C)cccc4C)CC3)ccc21	x	-22.1	x	x	x	x
